From PubChem BioAssay (NCATS) come the findings set out here.

SMILES strings stand for the structures. Inconclusive results are not listed. The source made the active and inactive calls. Calls come from the whole dose curve; as a rule, active = well fitted inhibition curve with a large enough effect; inconclusive = small, poorly fitted or top-dose-only effect; inactive = flat fitted curve, though single readings scatter. *1 amine or outer side, *2 acyl side, *3 side chain or, on linkers, in order; H or OH if unused. Where a SMILES comes first, the peptide text is derived from it. [ ]: non-standard residue; d: D form. The star is where a group is joined. ξ: configuration not given here. X9 = CCC(C)(N*)C(=O)C1CC[C@@H](C(=O)N[C@@H](Cc2ccccc2)C(=O)NCC(=O)O)N1; X8 = O=C([C@@H]1CC(O)CN1[*:1])[*:2]; aIle = CC[C@@H](C)[C@H](N)C(=O)O; Thr(3ξ) = CC(O)[C@H](N)C(=O)O; ξIva = CCC(C)(N)C(=O)O; Aib = CC(C)(N)C(=O)O
% is set by controls: 0 for no effect and ±100 for the full control effect.

The nature of the assay: P-glycoprotein substrates identified in KB-8-5-11 adenocarcinoma cell line, qHTS therapeutic library screen (AID 1346987). Note: nearly all actives have a fitted effect of over 65% in size. Particulars: KB-8-5-11 (P-gp overexpressing) viability, CellTiter-Glo, 72 h; series mostly up to 44.5 µM; activity change, negative = cytotoxicity: at the top concentration. Put shortly:
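KB-8-5-11, a colchicine-selected P-gp-overexpressing KB-3-1 subline, was grown without colchicine for the assay. Cells were seeded at 500 cells/well, dosed in concentration-response and incubated 72 h at 37 degree C, 5% CO2. Viability was read by CellTiter-Glo luminescence.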
Regarding `O=C(NC1Cc2ccccc2N(C[C@@H](O)CO)C1=O)c1cc2cc(Cl)sc2[nH]1` (some centres not stated), the “activity change, negative = cytotoxicity” value is 0.381% (inactive).

As for `CC1=C2C[C@H]3OC(=O)[C@H](O)[C@@]4(O)[C@@H](C)[C@@H](O)[C@H](O)C([C@@]2(C)[C@H](O)[C@@H](O)C1)[C@@]34C` (some centres not stated), the “activity change, negative = cytotoxicity” value is 6.38% (inactive).

In the case of `CC(=O)OC[C@]12[C@@H](OC(=O)c3ccoc3)C[C@@H]3[C@@H](OC(C)=O)[C@]1(OC3(C)C)[C@@](C)(O)C[C@H](OC(=O)c1ccoc1)[C@@H]2OC(=O)c1ccoc1`, the “activity change, negative = cytotoxicity” value is -11.7% [at 17.3 µM] (inactive).

Consider `COc1cc(C(C)=O)ccc1O[C@@H]1O[C@H](CO[C@@H]2OC[C@@H](O)[C@H](O)[C@H]2O)[C@@H](O)[C@H](O)[C@H]1O`, for which the “activity change, negative = cytotoxicity” value was 7.86% [at 17.3 µM] (inactive).

For `CC(C)(O)C1CC=C(C(=O)OC[C@H]2O[C@@H](OC(=O)C3=CCC(C(C)(C)O)CC3)[C@H](O)[C@@H](O)[C@@H]2O)CC1` (some centres not stated), the “outcome” value is “inactive [at 17.3 µM]”.

`C=C1C(=O)O[C@@H]2CC(C)=C([C@@H](C)CCCOC(C)=O)[C@@H](O)[C@H]12`: the “activity change, negative = cytotoxicity” value was 2.89% (inactive).

Regarding `CC[C@@H](C)[C@H](NC(=O)C(C)(C)NC(=O)[C@H](CCC(N)=O)NC(=O)C(C)(CC)NC(=O)[C@H](Cc1c[nH]c2ccccc12)NC(C)=O)C(=O)N[C@H](C(=O)NC(C)(C)C(=O)N[C@@H](CC(C)C)C(=O)NC(C)(C)C(=O)N1CCC[C@H]1C(=O)N[C@@H](CCC(N)=O)C(=O)NC(C)(C)C(=O)N1CC(O)C[C@H]1C(=O)NC(C)(CC)C(=O)C1CC[C@@H](C(=O)N[C@@H](Cc2ccccc2)C(=O)NCC(=O)O)N1)C(C)O` (some centres not stated) (Ac-W[ξIva]Q[Aib][aIle][Thr(3ξ)][Aib]L[Aib]PQ[Aib][X8]-X9), the activity change, negative = cytotoxicity was -19% [at 5.11 µM] (inactive).

For the compound `C=C1CC[C@]2(C(=O)O[C@@H]3O[C@H](CO)[C@@H](O)[C@H](O)[C@H]3O)CC[C@]3(C)C(=CCC4[C@@]5(C)C[C@H](O)[C@@H](O[C@@H]6O[C@H](C(=O)O)[C@@H](O)[C@H](O)[C@H]6O)[C@](C)(C=O)C5CC[C@]43C)C2C1` (some centres not stated), the outcome is “inactive [at 9.29 µM]”.

Consider `O=C(O)c1cc(C(F)(F)F)ccc1N1CC[C@H](OCc2ccccn2)C1`, for which the “activity change, negative = cytotoxicity” value was 6.46% (inactive).

In the case of `CC1=C2C(=O)C=C(CO[C@@H]3O[C@H](CO)[C@@H](O)[C@H](O)[C@H]3O)[C@@H]2[C@H]2OC(=O)[C@H](C)[C@@H]2[C@@H](O)C1`, the “outcome” value was “inactive [at 17.3 µM]”.

As for `C=CC(C)(O)CCC1C(C)(O)CCC2C(C)(C)CCCC21C` (configuration not stated), the “activity change, negative = cytotoxicity” value is -4.2% (inactive).

Consider `CC1(C)CC[C@]2(C(=O)O)CC[C@]3(C)C(=CCC4[C@@]5(C)C[C@H](O)[C@H](O[C@@H]6O[C@H](CO)[C@@H](O)[C@H](O)[C@H]6O)[C@@](C)(CO)C5[C@H](O)C[C@]43C)[C@@H]2C1` (some centres not stated), for which the “activity change, negative = cytotoxicity” value is 4.61% [at 17.3 µM] (inactive).

As for `OC[C@H]1O[C@@H](OCCc2ccccc2)[C@H](O)[C@@H](O)[C@@H]1O`, the compound was classed as inactive.

For the compound `CC(C)(O)c1ccc2c(c1)C(=O)C[C@H]1[C@](C)(C(=O)O)CCC[C@]21C`, the outcome was inactive.

Turning to `CC(=O)[C@@H]1C[C@H](C(C)(C)O[C@@H]2O[C@H](CO)[C@@H](O)[C@H](O)[C@H]2O)CC[C@@]2(CO)OC(=O)C[C@@H]12`, the “outcome” value was “inactive [at 17.3 µM]”.

Regarding `COc1ccc(-n2c(SCC#N)nc3sc4c(c3c2=O)CCCC4)cc1`, the “activity change, negative = cytotoxicity” value is 7.68% (inactive).

Take `C[C@H]1/C=C/C=C/C=C/C=C/C=C/[C@@H](O)[C@H](C(=O)O)[C@H](O)C[C@H](O)CCC[C@H](O)C[C@H](O)C[C@H](O)[C@@H](C)C(=O)O[C@@H]1C`: the “outcome” value was “inactive [at 17.3 µM]”.
